PubChem BioAssay (EPA / NIEHS)
The source made the active and inactive calls. The calls were made as follows: active = hit-call score of the fitted dose curve at least 0.9, where 1 is the maximum; inactive = score below 0.9.

Each compound was assayed on Vascular cell adhesion molecule 1 (VCAM1), VCAM1 (gene 7412) (assay: BSK_LPS_VCAM1: BioMAP Diversity Plus: LPS Assay for Vascular cell adhesion molecule 1 (VCAM1) Biomarker Activity (AID 2283086)). Conditions: primary human HUVEC with PBMC; actives raise or lower the signal.
Method: BSK_LPS is a cell-based, multiplexed-readout assay that uses umbilical vein endothelium and peripheral blood mononuclear cells, a human vascular primary cell co-culture, with measurements taken at 24 hours after chemical dosing in a 96-well plate.BSK_LPS_VCAM1 is an assay component measured in the BSK_LPS assay. It measures VCAM-1 antibody related to regulation of gene expression using ELISA technology.Data from the assay component BSK_LPS_VCAM1 was analyzed into 1 assay endpoint. This assay endpoint, BSK_LPS_VCAM1, was analyzed with bidirectional fitting relative to DMSO as the negative control and baseline of activity. Using a type of binding reporter, gain or loss-of-signal activity can be used to understand changes in the signaling as they relate to the gene VCAM1. Furthermore, this assay endpoint can be referred to as a primary readout, because this assay has produced multiple assay endpoints where this one serves a signaling function. To generalize the intended target to other relatable targets, this assay endpoint is annotated to the cell adhesion molecules intended target family, where the subfamily is Immunoglobulin CAM.
The levels of cell surface (or secreted, indicated by the prefix "s") biomarker endpoints were measured by ELISA. Overt cytotoxicity to cells in confluent adherent cultures (all systems other than the BT system) was assessed by measuring total protein levels using sulforhodamine B (SRB) staining in parallel cultures at the time of biomarker measurements, indicated as SRB endpoints. For proliferation assays for adherent cell types, individual cell types are cultured at sub-confluence and relative cell numbers quantified by SRB staining at time points optimized for each system (48 h: 3C and CASM3C systems; 72 h: BT and HDF3CGF systems; 96 h: SAg system). SRB was performed by staining cells with 0.1% SRB after fixation with 10% TCA and reading wells at 560 nm.Viability and proliferation of PBMC (T cells) was quantified by Alamar Blue reduction for the SAg and BT systems. For PBMC viability (referred to as PBMC Cytotoxicity within the assay endpoint names), cells were plated (75,000/well in a 96-well plate) and then chemical samples added for 1 h before addition of activators, SEB and TSST-1 (20 ng/mL final concentration each). Cells were incubated for 90 h. Then, Alamar Blue (20 uL/well) (Invitrogen, Cat DAL1100) was added for 6 h, and the plates were read with a fluorescence microplate reader at 546/580 nm (excitation/emission). For PBMC proliferation, cells were plated and activated as above but incubated for only 16 h prior to addition of Alamar Blue. Plates were read after 6 h.
In the case of `CC(=O)S[C@H](C(=O)N[C@H]1Cc2ccccc2[C@H]2CCC[C@@H](C(=O)O)N2C1=O)C(C)C`, the outcome is reported as “inactive”. `CCCCOC(=O)CCCCC(=O)OCCCC` was tested, and the outcome was “inactive”. With `O=C(N[C@@H](c1ccccc1)[C@@H]1CCCCN1)c1cccc(C(F)(F)F)c1Cl` the AC50 was 20 µM (active). In the case of `CSc1ccc(Oc2ccc(S(N)(=O)=O)cc2CN(C)C)cc1C`, the outcome is reported as “inactive”. With `CCCCC(CC)CO` (stereo not given) the outcome was “inactive”. In the case of `CC(C)OC(=O)C(C)(C)Oc1ccc(C(=O)c2ccc(Cl)cc2)cc1`, the AC50 is reported as 32.2 µM (active). For `COC(=O)CCC(=O)OC`, the outcome was “inactive”. With `O=NO` the outcome was “inactive”. For `CC(C)c1cccc(C(C)C)c1`, the outcome was “inactive”. In the case of `NC(=Nc1ccccc1)Nc1ccccc1`, the outcome is reported as “inactive”. In the case of `CCCCCCCCCCCCCCCCO`, the outcome is reported as “inactive”. `COC(=O)[C@H]1[C@H]2C[C@@H]3c4[nH]c5cc(OC)ccc5c4CCN3C[C@H]2C[C@@H](OC(=O)c2cc(OC)c(OC)c(OC)c2)[C@@H]1OC` was tested, and the AC50 was 12 µM (active). For `C=CCc1ccc(OC)c(OC)c1`, the outcome was “inactive”. `CC(N)=O` was tested, and the outcome was “inactive”. With `S=c1[nH]c2ccccc2s1` the outcome was “inactive”. For `Oc1ccccc1O`, the AC50 was 2.79 µM (active). With `C/C=C/C=C/C(=O)O` the outcome was “inactive”. With `CCc1cc(C2=C(C(=O)O)N(c3ccccc3C(F)(F)F)S(=O)(=O)c3ccccc32)cc2c1OCO2` the outcome was “inactive”. In the case of `COc1ccc(C(=O)Nc2nc3ccccc3c(NCc3ccccc3)c2C#N)cc1`, the AC50 is reported as 4.78 µM (active). With `CCCC[C@H]1CN(CC2CCOCC2)C(=O)OC12CCN(C1(C)CCN(C(=O)c3c(C)ncnc3C)CC1)CC2` the outcome was “inactive”. For `CC(COCC(C)OC(=O)c1ccccc1)OC(=O)c1ccccc1` (stereo not given), the outcome was “inactive”. For `O=C(Oc1ccccc1)c1cccc(C(=O)Oc2ccccc2)c1`, the outcome was “inactive”. `CC(C)COC(=O)CCCCC(=O)OCC(C)C` was tested, and the outcome was “inactive”. For `O=C(O)c1cccnc1`, the outcome was “inactive”. In the case of `OCC(CO)n1cnc(-c2ccc(F)cc2)c1-c1ccnc(Oc2ccccc2)n1`, the outcome is reported as “inactive”. In the case of `CC1(C)C(=O)NC(=O)N1CO`, the outcome is reported as “inactive”. With `CS(=O)(=O)c1ccc([C@@H](C[C@H]2CCC(=O)C2)C(=O)Nc2cnccn2)cc1Cl` the outcome was “inactive”. With `CCCCC(CC)COC(=O)CCCCCCCC(=O)OCC(CC)CCCC` (stereo not given) the outcome was “inactive”. With `O=C1O[C@H]([C@H](O)CO)C(O)=C1O` the outcome was “inactive”. For `CC(=O)O`, the outcome was “inactive”. For `CCC(C)N(C)C(=O)c1cc2ccccc2c(-c2ccccc2Cl)n1` (stereo not given), the outcome was “inactive”. With `C/C=C/c1ccc(OC)cc1` the outcome was “inactive”. In the case of `NC=O`, the outcome is reported as “inactive”. In the case of `Cc1cc(SC2=C(O)C[C@@](CCc3ccc(N)cc3)(C(C)C)OC2=O)c(C(C)(C)C)cc1CO`, the outcome is reported as “inactive”. With `Cc1ccc(-c2cc(C(F)(F)F)nn2-c2ccc(S(N)(=O)=O)cc2)cc1` the AC50 was 31.7 µM (active). In the case of `O=[Si]=O`, the outcome is reported as “inactive”. With `O=C1OC(c2ccc(O)cc2)(c2ccc(O)cc2)c2ccccc21` the AC50 was 30.7 µM (active). In the case of `CC(C)(C)c1ccccc1`, the outcome is reported as “inactive”. `O=Cc1ccccc1C=O` was tested, and the outcome was “inactive”. With `CC(=O)OC1CC(C)OC(C)O1` (stereo not given) the outcome was “inactive”.
